High-throughput results from PubChem.
The sample as a whole holds a higher share of hits than the screen did.
EZH2 inh – EZH2/PRC2 methyltransferase inhibitors, primary screen, biochemical, DELFIA time-resolved fluorescence, single point. AID 651548, 2012. 57,000 tested, 0.35% active. Histone-lysine N-methyltransferase EZH2 (Homo sapiens), Q15910. inhibition, % at 12.5 µM. PRC2 H3K27 methylation, DELFIA TRF, 1 h;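 active = mean inhibition of replicates at least 50% and every single replicate also reaching 50%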;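 note: dimethyl H3K27 on biotinylated H3 21-44 peptide detected by antibody; plate controls were median neutral control wells for no effect and median positive control wells for full effect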
The depositor's hits bear a star.

SMILES	EZH2 inh
COc1ccc(N(C(=O)C2CCCCC2)S(=O)(=O)c2cccc3cccnc23)cc1	8
O=C(C[C@H]1C=C[C@@H](NC(=O)Nc2cccc(F)c2)[C@@H](CO)O1)NCC1CC1	-7
O=C(Nc1ccc(F)cc1)N[C@H]1CC[C@@H](CCn2cc(C3(O)CCCC3)nn2)O[C@H]1CO	-1
COc1cc2nc(SCC(N)=O)n3nc(CCn4c(C)nc5ccccc54)nc3c2cc1OC	-13
C[C@@H]1CN([C@@H](C)CO)C(=O)c2cc(C#CC3CC3)cnc2O[C@@H]1CN(C)C(=O)C1CCCCC1	-2
N#Cc1c(-c2ccccc2)nc(SCC(=O)Nc2cccc(C(F)(F)F)c2)[nH]c1=O	39
C=CCNC(=O)[C@@H]1[C@H]2C(=O)O[C@H](c3ccccc3)[C@H](c3ccccc3)N2[C@H](c2ccccc2OCCO)[C@@]12C(=O)Nc1ccc(C#CCC(C(=O)OC)C(=O)OC)cc12	-6
CCOC(=O)c1c(NC(=O)CSc2nc3ccccc3c(=O)[nH]2)sc2c1CCCC2	76*
COC(=O)[C@H](Cc1ccc(N=[N+]=[N-])cc1)N1CC(/C=C/[C@@H](O)Cc2ccccc2)=C[C@@H](C2CC2)O1	0
N#CCc1ccc(NC(=O)CN2C(=O)c3ccccc3S2(=O)=O)cc1	-9
COc1ccc(CCc2cc(OC)cc(=O)o2)cc1	52*
CC(C)NC(=O)NCC[C@H]1CC[C@@H](NC(=O)CCN2CCCCC2)[C@H](CO)O1	-14
C[C@H](CO)N1C[C@H](C)[C@H](CN(C)Cc2cccc(F)c2)Oc2cc(-c3ccccc3)ccc2S1(=O)=O	38
CC(Sc1nc(-c2ccccc2)c(C#N)c(=O)[nH]1)C(=O)Nc1cccc(Cl)c1 (stereo not given)	63*
C=C1CCC2C(C)(CO)CCCC2(C)C1CC/C(C)=C/C(=O)O (stereo not given)	14
O=C(CSc1ncn[nH]1)N(c1ccccc1)c1ccccc1	4
CO[C@H](CN(C)Cc1nccs1)[C@H](C)CN([C@@H](C)CO)S(=O)(=O)c1ccc(F)cc1	-7
CS(=O)(=O)N(CC(=O)NC1CCCCC1)c1ccc2c3c(cccc13)CC2	-8
COc1cccc(NC(=O)Nc2ccc3c(c2)C(=O)N(C)C[C@@H](OC)[C@@H](C)CN(C)[C@H](C)CO3)c1	1
COC(=O)COc1cccc(NC(=O)c2ccccc2I)c1	-14
C[C@@H]1CN([C@H](C)CO)C(=O)c2cccc(NC(=O)C3CCCCC3)c2O[C@H]1CN(C)C(=O)Nc1ccccc1	-7
O=C(N[C@H]1CC[C@H](CCNC(=O)C2CCCCC2)O[C@H]1CO)c1ccncc1	-40
COc1cc(OC)c(NC(=O)CSc2nnc(-c3ccccc3)n2-c2ccccc2)cc1Cl	17
CO[C@@H]1CN(C)C(=O)c2ccc(NC(=O)c3ccccc3)cc2OC[C@@H](C)N(C(=O)C2CC2)C[C@@H]1C	-6
CCOC(=O)c1c(NC(=O)Cn2cnc3ccccc3c2=O)sc2c1CCCC2	9
SMILES	EZH2 inh
COCC#Cc1ccc2c(c1)O[C@@H](CN(C)C(=O)C1CC1)[C@@H](C)CN([C@@H](C)CO)S2(=O)=O	-7
C=CCOC(=O)C1=C[C@H](c2csc3ccccc23)C[C@H](OCc2ccc(CO)cc2)O1	59*
C[C@]12CCC3C4(C=CC5(C=C4C(=O)c4cc6ccccc6s4)C[C@@H](O)CC[C@]35C)C1CC[C@@]2(O)CN1CCC(n2c(=O)[nH]c3ccccc32)CC1 (stereo not given in full)	-15
COc1ccc(-n2c(C)c(C(C)=O)c3cc(OCC(N)=O)ccc32)cc1	24
Cc1cc(=O)c2c(O)c3c(O)cc(O)c4c5c(O)cc(O)c6c(O)c7c(=O)cc(C)c8c1c2c(c34)c(c65)c78	64*
O=C(Nc1ccccc1)N[C@H]1CC[C@@H](CCNS(=O)(=O)c2ccccc2F)O[C@H]1CO	25
CC(C)(C)c1ccc(OCC(=O)Nc2ccc(C(=O)Nc3ccccc3C(=O)O)cc2)cc1	64*
CCCN1C[C@@H](C)[C@H](OC)CN(C)C(=O)c2cc(NC(=O)Nc3c(C)noc3C)ccc2OC[C@H]1C	-18
O=C1O[C@@H](c2ccccc2)[C@@H](c2ccccc2)N2[C@@H](c3ccccc3OCCO)[C@]3(C(=O)Nc4ccc(C#CC5(O)CCCCCC5)cc43)[C@@H](C(=O)O)[C@H]12	73*
CCCC#Cc1cnc2c(c1)C(=O)N([C@H](C)CO)C[C@H](C)[C@H](CN(C)C(=O)CN1CCOCC1)O2	95*
